test: binders of probe aFST on microarray, primary screen, stem cell growth factor project, biochemical, small-molecule microarray, fluorescence 635/667 (AID 1086); settings: higher = more signal;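 also: score merges 667 nm fluorescence with signal-to-noise of each printed compound spot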

SMILES	composite z-score
COC(=O)C1=C(C)[C@@H](O)[C@@H](C)[C@H](c2c(OC)c(OC)c(C)c(OC)c2OC)O1	0.0017
CC(C)C[C@@H]1NC(=O)[C@H]2C[C@@H](C(=O)O)[C@@H](c3ccc(O)cc3)N2C1=O	0.123
CC(=O)OC[C@H]1O[C@@H](ON=C[C@@H](C)[C@H](OCc2ccccc2)C(C)C)[C@H](OC(C)=O)[C@@H](OC(C)=O)[C@@H]1OC(C)=O	0.304
COc1ccc(O[C@@H]2[C@H](O)CO[C@H]2C=CC#Cc2ccccc2)cc1	-0.182
CCN1C(=O)[C@H]2[C@H]3[C@H](O)[C@H](O)CC(=NOC[C@@H](C)[C@H](OCc4ccccc4)C(C)C)[C@@H]3CC[C@H]2C1=O	0.0662
COC(=O)[C@]1(CO)N=C(c2ccc(OCCCO)cc2)O[C@@H]1c1ccccc1N=[N+]=[N-]	0.138
CCCCCN1CC=CC23O[C@@H]4C=CCOC(=O)[C@@H]4[C@H]2C(=O)N(CCCCCCO)[C@@H]3C1=O (stereo partly drawn)	-0.823

test: binders of probe aHhip on microarray, primary screen, stem cell growth factor project, biochemical, small-molecule microarray, fluorescence 635/667 (AID 1087); settings: higher = more signal;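 also: score merges spot fluorescence at 667nm with spot signal to noise ratio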

SMILES	composite z-score
Cc1ccc(C2CC=C(C(=O)O)CN2S(=O)(=O)c2ccc(C)cc2)cc1 (stereo not drawn)	0.0749
COc1ccc([Si](C)(C)[C@H]2[C@H](CC(=O)N3CCC[C@H]3CO)O[C@@]3(C(=O)N(Cc4cccc(N5C(=O)COc6ccccc65)c4)c4ccccc43)[C@@H]2C)cc1	-0.0994
CC(CCN1CCc2nc(-c3ccccc3)c(-c3ccccc3)cc2C1)=NOC[C@@H](C)[C@H](OCc1ccccc1)C(C)C	-0.206
CN1C(=O)C2C(C1=O)C1C=C(CCCO)C2C(c2ccc(CN3CCCC3)cc2)N1C (stereo not drawn)	0.0749
CCc1cc2c(nc1CC)CCN(CCC(C)=NO[C@@H](C)c1cc(-c3c(C)cc(C)cc3C)no1)C2	0.0187
CS(=O)(=O)CCOC(=O)C1=CC(CCCO)=CC(c2cccs2)N(Cc2cccc(OC(F)(F)F)c2)C=C1C(=O)OCCS(C)(=O)=O (stereo not drawn)	-0.191
O=C1CCCC=C1C(O)CCOCc1ccccc1 (stereo not drawn)	-0.236
CC(C)=CCCC(C)=CCON=C1[C@H]2CCn3c(=O)n(Cc4cc5c(cc4Cl)OCO5)c(=O)n3[C@H]2[C@H](O)[C@@H]2O[C@H]12	-0.328
O=C1C2=CC[C@H]3C(=O)N(Cc4ccc5c(c4)OCO5)C(=O)[C@H]3[C@H]2[C@H](O)[C@@H]2O[C@H]12	-0.308
CO[C@@H]1COC(=O)CC=C[C@@H](C)[C@@H]2C=C[C@H](O)[C@@H](COC(=O)[C@H](C)NC(=O)CC=C[C@H]1C)O2	0.351
COCCOC(=O)N1C(=O)[C@@]2(c3cc(C#CC4(O)CCCCCC4)ccc31)[C@H](c1ccc(OCCO)cc1)N1[C@H](c3ccccc3)[C@H](c3ccccc3)OC(=O)[C@H]1[C@@H]2C(=O)NC[C@H](O)c1ccccc1	-0.0994
CCCCC(=C=CC[C@H](O)c1ccccc1OCCO)C[C@H](O)COCc1ccccc1	-0.0296
C[C@@H]1C=CCC(=O)OC[C@H](C)C(=O)N2CCC[C@H]2C(=O)OC1	-0.0296
CC(C)c1ccc(NN2C(C(O)c3ccc4c(c3)OCO4)C=CC3C(=O)N(c4ccccc4)C(=O)C32)cc1 (stereo not drawn)	0.103
COc1ccc(COC(=O)NN=C2C[C@@H](O)[C@@H](O)[C@@H]3[C@@H]4C(=O)N(c5ccc(F)cc5F)C(=O)[C@@H]4CC[C@@H]23)cc1	0.168
C=C(/C(=C/C[C@@H](OC(=O)c1ccncc1)c1ccc(OCCO)cc1)c1cnc2ccccc2c1)C(C)C	0.0206
Cn1c(=O)n2n(c1=O)[C@H]1[C@H](O)[C@@H]3O[C@@H]3C(=NOC[C@@H](O)COCc3ccco3)[C@H]1CC2	0.0373
CCOC(=O)CCN1C(=O)[C@H]2[C@H]3[C@H](O)[C@H](O)CC(=NNC(=O)OCc4ccc(OC)cc4)[C@@H]3CC[C@H]2C1=O	0.251

SMILES	composite z-score
CCCNC(=O)OC[C@H]1O[C@H](CCON=CC[C@@H]2C=C[C@H](OC(C)=O)[C@@H](COC(C)=O)O2)C=C[C@@H]1Oc1ccc(OC)cc1	-0.134
COC(=O)[C@H](C)NC(=O)CCC1CC(OC(=O)NCc2cccc3ccccc23)CC2(CCCC(COC(=O)NCCc3ccc(Cl)cc3)O2)O1 (stereo partly drawn)	-0.0994
COc1ccc(O[C@H]2C=C[C@@H](c3ccccc3)O[C@@H]2COC(=O)CCC(C)=NO[C@@H](C)c2cc(-c3c(C)cc(C)cc3C)no2)cc1	-0.237
CN(C)C(=O)[C@@]1(Cc2ccccc2)N=C(c2ccc(OCCCO)cc2)O[C@H]1c1ccccc1CN=[N+]=[N-]	0.898
COc1ccc(OC[C@H]2Cc3c(-c4ccccc4)nc4c(c3CO2)CN(CCOc2ccccc2)CC4)cc1	-0.0618
COC(=O)C1=C(C)N(Cc2ccccc2)[C@]23O[C@](C(=O)OC)(C(=O)N2[C@@H]1c1ccccc1)[C@H]1CCOC(=O)[C@H]13	-0.0645
COC(=O)CC=C[C@@H](C)[C@@H](C=NO[C@@H](C)c1cc(-c2c(C)cc(C)cc2C)no1)OC	-0.0672
COc1ccc(O[C@H]2C=C[C@@H](c3ccccc3)O[C@@H]2COC(=O)CCC(C)=NO[C@H](C)c2cn([C@@H]3COC[C@H]3O)nn2)cc1	-0.411
CC(C)=NOCc1cccc(-c2cc(-c3ccccc3)no2)c1	0.0024
CCCNC(=O)OC[C@H]1O[C@H](CCON=C2[C@H]3CCn4c(=O)n(-c5ccccc5)c(=O)n4[C@H]3[C@H](O)[C@@H]3O[C@H]23)C=C[C@@H]1Oc1ccc(OC)cc1	-0.0994
CC[C@@H](c1ccccc1)n1c(=O)n2n(c1=O)[C@H]1[C@H](O)[C@@H]3O[C@@H]3C(=NOCC(C)C)[C@H]1CC2	-0.0994
COC(=O)C1=C(C)[C@@H](O)[C@@H](C)[C@H](c2c(OC)c(OC)c(C)c(OC)c2OC)O1	-0.0645
CC(C)C[C@@H]1NC(=O)[C@H]2C[C@@H](C(=O)O)[C@@H](c3ccc(O)cc3)N2C1=O	0.613
CC(=O)OC[C@H]1O[C@@H](ON=C[C@@H](C)[C@H](OCc2ccccc2)C(C)C)[C@H](OC(C)=O)[C@@H](OC(C)=O)[C@@H]1OC(C)=O	-0.134
COc1ccc(O[C@@H]2[C@H](O)CO[C@H]2C=CC#Cc2ccccc2)cc1	-0.0237
CCN1C(=O)[C@H]2[C@H]3[C@H](O)[C@H](O)CC(=NOC[C@@H](C)[C@H](OCc4ccccc4)C(C)C)[C@@H]3CC[C@H]2C1=O	-0.169
COC(=O)[C@]1(CO)N=C(c2ccc(OCCCO)cc2)O[C@@H]1c1ccccc1N=[N+]=[N-]	-0.39
CCCCCN1CC=CC23O[C@@H]4C=CCOC(=O)[C@@H]4[C@H]2C(=O)N(CCCCCCO)[C@@H]3C1=O (stereo partly drawn)	-0.429
